According to PubChem BioAssay:
Active and inactive are the calls of the source. Unless noted, no stated cut-off is given here; in the data, active means inhibition above about 25%; inactive means the rest.

Target: Nuclear receptor coactivator 1 (Homo sapiens) (UniProt Q15788)
Assay: NCOA1 GAL4-fusion reporter inhibition – cell-based, luminescence, quadruplicate, confirmation (AID 588820;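 active means mean inhibition above 46.68%, the untreated control wells mean plus 3 SD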;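 further: 0% = DMSO wells and 100% = gossypol 36 µM treated wells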)
Settings: HEK293 GAL4-SRC1 luciferase reporter, at 3.6 µM, active compounds read high

Sequence of Nuclear receptor coactivator 1 (Homo sapiens) (Q15788 whole entry, looked up, the tested form may be a part): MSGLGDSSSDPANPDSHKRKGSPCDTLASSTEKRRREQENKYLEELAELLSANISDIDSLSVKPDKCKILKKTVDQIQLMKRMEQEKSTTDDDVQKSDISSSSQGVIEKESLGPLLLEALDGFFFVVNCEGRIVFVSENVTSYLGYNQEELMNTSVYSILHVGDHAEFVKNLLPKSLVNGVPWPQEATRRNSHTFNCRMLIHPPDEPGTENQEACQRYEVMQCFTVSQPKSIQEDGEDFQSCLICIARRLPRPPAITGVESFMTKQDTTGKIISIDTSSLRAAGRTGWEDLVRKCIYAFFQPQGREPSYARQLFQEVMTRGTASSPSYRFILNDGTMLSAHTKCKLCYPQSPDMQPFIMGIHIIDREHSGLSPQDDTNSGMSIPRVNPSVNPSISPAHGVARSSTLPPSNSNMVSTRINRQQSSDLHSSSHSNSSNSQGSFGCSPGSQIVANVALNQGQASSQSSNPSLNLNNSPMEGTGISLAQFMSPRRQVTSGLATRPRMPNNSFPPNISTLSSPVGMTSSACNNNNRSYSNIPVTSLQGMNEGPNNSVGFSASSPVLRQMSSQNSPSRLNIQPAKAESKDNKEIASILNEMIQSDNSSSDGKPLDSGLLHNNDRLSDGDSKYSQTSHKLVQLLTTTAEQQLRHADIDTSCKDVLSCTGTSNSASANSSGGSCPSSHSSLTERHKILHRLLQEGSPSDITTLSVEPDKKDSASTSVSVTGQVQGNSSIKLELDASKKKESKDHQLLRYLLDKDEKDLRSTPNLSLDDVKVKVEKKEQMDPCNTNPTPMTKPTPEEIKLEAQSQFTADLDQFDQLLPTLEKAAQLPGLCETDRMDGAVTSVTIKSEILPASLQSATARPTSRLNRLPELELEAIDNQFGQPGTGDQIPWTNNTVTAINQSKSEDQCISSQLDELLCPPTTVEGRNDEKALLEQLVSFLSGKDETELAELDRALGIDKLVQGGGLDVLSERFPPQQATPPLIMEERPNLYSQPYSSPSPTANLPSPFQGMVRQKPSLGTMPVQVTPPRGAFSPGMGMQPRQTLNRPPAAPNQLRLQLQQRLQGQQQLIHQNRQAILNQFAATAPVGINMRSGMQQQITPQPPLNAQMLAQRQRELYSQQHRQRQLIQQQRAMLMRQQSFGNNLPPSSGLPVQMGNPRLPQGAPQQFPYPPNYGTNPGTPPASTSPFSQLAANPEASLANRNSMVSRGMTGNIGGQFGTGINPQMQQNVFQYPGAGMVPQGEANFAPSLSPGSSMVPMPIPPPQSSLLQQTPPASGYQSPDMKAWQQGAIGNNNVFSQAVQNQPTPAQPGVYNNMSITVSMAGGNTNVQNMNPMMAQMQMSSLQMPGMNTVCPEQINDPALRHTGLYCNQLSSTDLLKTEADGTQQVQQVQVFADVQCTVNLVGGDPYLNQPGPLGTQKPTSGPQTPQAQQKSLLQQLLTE

SMILES	inhibition
CC1(c2ccccc2)NC(=O)N(CC(=O)Nc2cc3c(cc2Br)OCCO3)C1=O (stereo not given)	-11.8% (inactive)
FC(F)(F)c1cccc(Oc2ccc3c(C(F)(F)F)cc(C(F)(F)F)nc3n2)c1	-2.81% (inactive)
COc1ccc(CCN(C)C(=O)c2cc(S(=O)(=O)N3CCCCC3)ccc2Cl)cc1OC	-9.24% (inactive)
O=c1[nH]nnc2c1ncn2C1OC(CO)C(O)C1O (stereo not given)	0.97% (inactive)
CCc1cc(=O)[nH]c(SCC(=O)NCc2ccc3c(c2)OCO3)n1	-4.66% (inactive)
CCNc1nc(NCC)n2c(SCC(=O)Nc3ccccc3C(F)(F)F)nnc2n1	-4.19% (inactive)
CC(C)(C)c1ccc(-n2ncc3c2CCCC3NC(=O)CN2CCOC2=O)cc1 (stereo not given)	-6.1% (inactive)
O=C(NCCc1ccc(F)cc1)C(=O)NCC1CCCN1S(=O)(=O)c1ccccc1 (stereo not given)	-36.4% (inactive)
CC1=C(C(=O)OC2CCCCC2)C(c2ccc(C)o2)C2=C(CC(C)(C)CC2=O)N1 (stereo not given)	-5.08% (inactive)
CCN(CC(=O)Nc1c(F)cccc1F)C(=O)Cc1csc(-c2ccccc2)n1	-10.5% (inactive)
Cc1nn(-c2ccccc2)c(N2CCCC2)c1/C=N/NC(=O)c1cc(-c2cccnc2)nc2ccccc12	-42.9% (inactive)
O=C(NC1CCCCC1)C(c1ccc(F)cc1)N(Cc1ccco1)C(=O)c1csnn1 (stereo not given)	-14.3% (inactive)
O=C(CC1CCC1)Nc1cccc2c([N+](=O)[O-])cccc12	9.39% (inactive)
O=C(Nc1ccc(Cl)c([N+](=O)[O-])c1)C(Sc1ccccc1)c1ccccc1 (stereo not given)	-8.15% (inactive)
O=C(NC1CCCCC1)c1n[nH]c2c1CCCCC2	-44.7% (inactive)
CCOC(=O)c1[nH]c(C)c(C(=O)OCc2ccc(C)cc2)c1C	4.43% (inactive)
Cc1cc(C)nc(/N=C(\N)Nc2ccc(C(C)C)cc2)n1	3.7% (inactive)
CCOc1ccccc1N1CCN(CC(=O)NC(C)c2ccccc2)CC1 (stereo not given)	-9.98% (inactive)
COCCN(C(=O)C1=COCCO1)c1c(N)n(Cc2ccccc2)c(=O)[nH]c1=O	-12.3% (inactive)
CC(C(=O)Nc1ccon1)N1C(=O)c2ccccc2S1(=O)=O (stereo not given)	-3.82% (inactive)

SMILES	inhibition
CCNc1nc(NC(C)(C)C)nc(N2CCCCC2)n1	8.01% (inactive)
Cc1ccn(CC(=O)N/N=C/c2cc([N+](=O)[O-])ccc2O)n1	7.62% (inactive)
CC(NC(=O)CSc1nc2ccccc2n1C)c1ccccc1 (stereo not given)	0.06% (inactive)
CCC(C)c1ccc(S(=O)(=O)Nc2cccnc2)cc1 (stereo not given)	-9.79% (inactive)
Cc1ccc(CNc2ncnc3ccc(-c4ccc(CO)o4)cc23)o1	11.8% (inactive)
CCCCC(=O)Nc1cccn2ncnc12	24.7% (inactive)
COC(=O)C(C)NC(=O)C12CC3CC(C1)CC(c1ccc(C)cc1)(C3)C2 (stereo not given)	-5.33% (inactive)
Cc1csc(NC(=O)c2cc(-c3ccccc3)nc3ccccc23)n1	7.56% (inactive)
CCOc1cccc(/C=N/NC(=O)c2cccnc2)c1O	17.4% (inactive)
CCOc1ccc(-c2cc(C(=O)Nc3ccc(C)c(NS(C)(=O)=O)c3)[nH]n2)c(C)c1	-14% (inactive)
O=C(Cc1ccsc1)N1CCN(S(=O)(=O)c2cc(C(F)(F)F)cc(C(F)(F)F)c2)CC1	-14.2% (inactive)
COc1ccc(S(=O)(=O)Nc2ccc(F)c(Cl)c2)cc1OC	-9.19% (inactive)
CC(=O)NC(c1cc(Cl)c2cccnc2c1O)C1CC1 (stereo not given)	30.9% (inactive)
Cc1ccc(S(=O)(=O)NCCC2=CCCCC2)cc1	-5.59% (inactive)
O=C(Nc1ccc(Oc2ccccc2)cc1)c1csc([C@@H]2O[C@H](CO)[C@@H](O)[C@H]2O)n1	-12.9% (inactive)
Cc1cc2nc(C3CCCCC3)c(Cc3cccc(F)c3)n2c(C)c1Br	4.23% (inactive)
O=C(c1ccccc1)C1CCN(C(=O)c2cccs2)CC1	-10% (inactive)
CCCCCCn1nc(C(=O)OCC(=O)c2c(N)n(C)c(=O)n(C)c2=O)c2ccccc2c1=O	-6.84% (inactive)
CS(=O)(=O)c1ccc(C(=O)OCC(=O)NC(=O)Cc2ccccc2)cc1	-5.88% (inactive)
Cc1ccc(Cc2c(-c3ccco3)nc3c4ccccc4ccn23)cc1	-81.9% (inactive)

System: not listed separately
Assay: repression of VP16-driven luciferase reporter – cell-based, luminescence, high throughput, counter-screen for SRC1 inhibitor project (AID 588824)
Settings: cell-based VP16 transactivation luciferase luminescence; at 3.6 µM; active compounds read high

SMILES	inhibition
CC1(c2ccccc2)NC(=O)N(CC(=O)Nc2cc3c(cc2Br)OCCO3)C1=O (stereo not given)	-6.44% (inactive)
FC(F)(F)c1cccc(Oc2ccc3c(C(F)(F)F)cc(C(F)(F)F)nc3n2)c1	-6.43% (inactive)
COc1ccc(CCN(C)C(=O)c2cc(S(=O)(=O)N3CCCCC3)ccc2Cl)cc1OC	8.04% (inactive)
O=c1[nH]nnc2c1ncn2C1OC(CO)C(O)C1O (stereo not given)	17.6% (inactive)
CCc1cc(=O)[nH]c(SCC(=O)NCc2ccc3c(c2)OCO3)n1	1.83% (inactive)
CCNc1nc(NCC)n2c(SCC(=O)Nc3ccccc3C(F)(F)F)nnc2n1	-1.57% (inactive)
CC(C)(C)c1ccc(-n2ncc3c2CCCC3NC(=O)CN2CCOC2=O)cc1 (stereo not given)	7.65% (inactive)
O=C(NCCc1ccc(F)cc1)C(=O)NCC1CCCN1S(=O)(=O)c1ccccc1 (stereo not given)	-2.18% (inactive)
CC1=C(C(=O)OC2CCCCC2)C(c2ccc(C)o2)C2=C(CC(C)(C)CC2=O)N1 (stereo not given)	4.47% (inactive)
CCN(CC(=O)Nc1c(F)cccc1F)C(=O)Cc1csc(-c2ccccc2)n1	-7.28% (inactive)
Cc1nn(-c2ccccc2)c(N2CCCC2)c1/C=N/NC(=O)c1cc(-c2cccnc2)nc2ccccc12	-7.83% (inactive)
O=C(NC1CCCCC1)C(c1ccc(F)cc1)N(Cc1ccco1)C(=O)c1csnn1 (stereo not given)	-0.45% (inactive)
O=C(CC1CCC1)Nc1cccc2c([N+](=O)[O-])cccc12	-5.85% (inactive)
O=C(Nc1ccc(Cl)c([N+](=O)[O-])c1)C(Sc1ccccc1)c1ccccc1 (stereo not given)	5.98% (inactive)
O=C(NC1CCCCC1)c1n[nH]c2c1CCCCC2	-18.1% (inactive)
CCOC(=O)c1[nH]c(C)c(C(=O)OCc2ccc(C)cc2)c1C	5.19% (inactive)
Cc1cc(C)nc(/N=C(\N)Nc2ccc(C(C)C)cc2)n1	9.11% (inactive)
CCOc1ccccc1N1CCN(CC(=O)NC(C)c2ccccc2)CC1 (stereo not given)	0.65% (inactive)
COCCN(C(=O)C1=COCCO1)c1c(N)n(Cc2ccccc2)c(=O)[nH]c1=O	-15.5% (inactive)
CC(C(=O)Nc1ccon1)N1C(=O)c2ccccc2S1(=O)=O (stereo not given)	11.8% (inactive)

SMILES	inhibition
CCNc1nc(NC(C)(C)C)nc(N2CCCCC2)n1	12.6% (inactive)
Cc1ccn(CC(=O)N/N=C/c2cc([N+](=O)[O-])ccc2O)n1	9.09% (inactive)
CC(NC(=O)CSc1nc2ccccc2n1C)c1ccccc1 (stereo not given)	-11.7% (inactive)
CCC(C)c1ccc(S(=O)(=O)Nc2cccnc2)cc1 (stereo not given)	-4.32% (inactive)
Cc1ccc(CNc2ncnc3ccc(-c4ccc(CO)o4)cc23)o1	14.7% (inactive)
CCCCC(=O)Nc1cccn2ncnc12	14.8% (inactive)
COC(=O)C(C)NC(=O)C12CC3CC(C1)CC(c1ccc(C)cc1)(C3)C2 (stereo not given)	4.73% (inactive)
Cc1csc(NC(=O)c2cc(-c3ccccc3)nc3ccccc23)n1	1.79% (inactive)
CCOc1cccc(/C=N/NC(=O)c2cccnc2)c1O	9.63% (inactive)
CCOc1ccc(-c2cc(C(=O)Nc3ccc(C)c(NS(C)(=O)=O)c3)[nH]n2)c(C)c1	5.47% (inactive)
O=C(Cc1ccsc1)N1CCN(S(=O)(=O)c2cc(C(F)(F)F)cc(C(F)(F)F)c2)CC1	0.11% (inactive)
COc1ccc(S(=O)(=O)Nc2ccc(F)c(Cl)c2)cc1OC	-10.6% (inactive)
CC(=O)NC(c1cc(Cl)c2cccnc2c1O)C1CC1 (stereo not given)	8.51% (inactive)
Cc1ccc(S(=O)(=O)NCCC2=CCCCC2)cc1	7% (inactive)
O=C(Nc1ccc(Oc2ccccc2)cc1)c1csc([C@@H]2O[C@H](CO)[C@@H](O)[C@H]2O)n1	19.7% (inactive)
Cc1cc2nc(C3CCCCC3)c(Cc3cccc(F)c3)n2c(C)c1Br	11.8% (inactive)
O=C(c1ccccc1)C1CCN(C(=O)c2cccs2)CC1	-0.27% (inactive)
CCCCCCn1nc(C(=O)OCC(=O)c2c(N)n(C)c(=O)n(C)c2=O)c2ccccc2c1=O	-3.36% (inactive)
CS(=O)(=O)c1ccc(C(=O)OCC(=O)NC(=O)Cc2ccccc2)cc1	-3.13% (inactive)
Cc1ccc(Cc2c(-c3ccco3)nc3c4ccccc4ccn23)cc1	-34.6% (inactive)
